DT40 TDP1 CPT: growth inhibition of DT40 Tdp1-/-;hTDP1 cells with camptothecin (screen for TDP1 inhibitors). AID 686979. actives 12% (n = 420,000). chicken DT40 Tdp1-/-;hTDP1 cells + 20 nM CPT, ATP luminescence, 48 h. Potency, µM (series often up to 46.2 µM), without a hit: at the top dose activity change, negative = growth inhibition, usual class: inhibitors; note: nearly all actives have a fitted effect of over 55% in size
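Cell growth measured by CellTiter-Glo luminescence after a minimum 48 h, 37 C compound exposure with 20 nM CPT in Tdp1-knockout DT40 cells stably expressing hTDP1, seeded 400/well; qHTS titration format.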
TDP1 block: TDP1 (human) enzyme inhibition | recombinant TDP1, AlphaScreen DNA substrate cleavage | Potency, µM (highest dose often 130 µM), without a hit: at the top dose activity change, negative = inhibition, most hits filed as inhibitors | actives 0.28% (n = 350,000); note: nearly all actives have a fitted effect of over 40% in size
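Recombinant E. coli-expressed Tdp1 (1 nM) preincubated with compound 15 min at RT, then 5'-biotin/3'-phosphotyrosine-FITC DNA substrate (15 nM) added for 5 min. AlphaScreen beads (10 ug/ml) added, 10 min RT; tyrosine-FITC cleavage read as signal loss.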
VDR inh: blocks the human vitamin D receptor; actives 0.93% (n = 400,000); Potency, µM, for inactives: max response, negative = inhibition, hits mostly inhibitors; VDR-SRC2-3 peptide fluorescence polarization, 2 h
Target sequence (P11473 whole entry, looked up): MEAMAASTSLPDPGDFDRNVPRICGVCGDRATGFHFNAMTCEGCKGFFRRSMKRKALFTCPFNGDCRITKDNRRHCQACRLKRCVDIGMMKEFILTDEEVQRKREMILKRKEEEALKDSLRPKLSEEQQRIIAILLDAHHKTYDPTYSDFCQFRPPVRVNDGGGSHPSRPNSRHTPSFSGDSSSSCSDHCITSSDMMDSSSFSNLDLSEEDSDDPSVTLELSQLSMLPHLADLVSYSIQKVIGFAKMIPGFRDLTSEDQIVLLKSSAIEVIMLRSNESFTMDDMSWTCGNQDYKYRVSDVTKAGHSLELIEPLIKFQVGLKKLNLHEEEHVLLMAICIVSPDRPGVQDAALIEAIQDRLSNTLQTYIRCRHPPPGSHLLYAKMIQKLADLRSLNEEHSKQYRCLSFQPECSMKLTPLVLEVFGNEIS
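VDR–SRC2-3 interaction, FP format. Cmpds 23 nl via pintool, brief spin, 2 h ambient incubation.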
TDP1 cell noCPT: qHTS for Inhibitors of human tyrosyl-DNA phosphodiesterase 1 (TDP1): qHTS in cells in absence of CPT; DT40 Tdp1-/- hTDP1 cells, no CPT, ATP luminescence, 48 h; Potency, µM (highest dose often 46.2 µM), inactives show at the highest dose activity change, negative = growth inhibition, hits mostly inhibitors; actives 15% (n = 420,000); note: nearly all actives have a fitted effect of over 55% in size
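Growth kinetics read by CellTiter-Glo luminescence after ≥48 hr at 37 °C. Cells: DT40 Tdp1-/- stably carrying human TDP1, 400 per well, compound exposure in the absence of CPT (DMSO vehicle).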
PLK1 PBD inh: inhibitors of human PLK1 polo-box domain binding; actives 2.8% (n = 360,000); Potency, µM, for the others: max response, negative = inhibition, actives largely listed as inhibitors; Plk1 PBD binding of FITC phosphopeptide, fluorescence polarization; note: series mostly up to about 57 µM; nearly all actives have a fitted effect of over 65% in size
GCN5L2 inh: GCN5L2 (KAT2A) acetyltransferase inhibition; Potency, µM (titrated, usually from 58.9 µM), without a hit: top-dose activity change, negative = inhibition, most hits filed as inhibitors; actives 0.21% (n = 390,000); GCN5L2 HAT assay, ThioGlo1 CoA-SH fluorescence; Q92830
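Free CoA generated was detected with ThioGlo1 (50uM) fluorescence at Ex340nm/Em540nm, read immediately and after 20 min at room temperature. Enzyme, 20 nM in HEPES pH 7.5 buffer, saw compounds 15 min before adding 75uM H3(1-25) peptide and 70uM acetyl-CoA.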
Starred values were filed as active, the others as inactive; ? = inconclusive; nt = no result given; ! = not confirmed by another sample; [ ] = dose if it differs, or a comment. Only some compounds are listed: those with a hit (about 18% of all), similar ones and a draw of the others. Calls come from the whole dose curve; as a rule, active = well fitted curve in the direction sought with a large enough effect; inconclusive = small, poorly fitted or top-dose-only effect, or another doubt; inactive = no such curve, though single readings can be large; an effect the other way counts as inactive or inconclusive. % is set by controls: 0 for no effect and ±100 for the full control effect; potency is the fitted concentration of half-maximal effect.

SMILES	DT40 TDP1 CPT	TDP1 block	VDR inh	TDP1 cell noCPT	PLK1 PBD inh	GCN5L2 inh
Cc1noc(C)c1COc1ccc(C(=O)N2CCCC(C(F)(F)F)C2)cc1 (stereo not given)	?	0%	-3%	?	-4%	-6%
CN(Cc1c(F)cccc1Cl)C(=O)c1cccc(S(=O)(=O)N2CCN(Cc3ccccc3)CC2)c1	21µM*	nt	-6%	?	5%	nt
Cc1cc(OC(=O)c2c(F)cc(F)cc2F)nc(C)n1	-5%	-1%	10%	1%	21µM*	0%
Cc1ccc(NC(=S)N/N=C/c2c(Cl)cccc2Cl)c(C)c1	1.3µM*	5%	-11%	1.5µM*	-1%	-8%
COc1ccc(CCNC(=O)CSC(=O)c2ccccc2)cc1OC	-18%	3%	?	0%	21µM*	-8%
CCc1nn(CC(=O)NCc2cccnc2)c(=O)c2cc3occc3n12	-3%	1%	-11%	19%	-15%	-1%
CCc1nc2ccc(C(=O)N(CC)CCN(C)C)cn2c1N(CC)CCOC	5%	nt	nt	6%	-3%	nt
CCc1ccc(N2C(=O)CS(=O)(=O)C23C(=O)N(Cc2ccccc2)c2ccccc23)cc1 (stereo not given)	?	4%	-3%	?	nt	2%
COc1ccc(-c2ccc(CN3C(CC(C)C)C(=O)N(Cc4cn(CCC5OCCO5)nn4)CCS3(=O)=O)cc2)cc1OC (stereo not given)	21µM*	nt	nt	16µM*	-14%	nt
CC(C)CN(C(=O)COC(=O)Cc1c[nH]c2ccccc12)c1c(N)n(Cc2ccccc2)c(=O)[nH]c1=O	?	5%	-12%	0%	-4%	1%
Cc1ccc(Cn2c(C3CCCN3c3nc(C)cs3)nc3cc(C(F)(F)F)ccc32)cc1 (stereo not given)	?	nt	-2%	21µM*	-11%	-7%
COc1ccc(C(C)=O)cc1CSc1ccc(S(=O)(=O)N2CCCCC2)cn1	?	-3%[56.1 µM]	7%	16µM*	?	-14%
Cc1ccc(C)c(NC(=O)CSc2nnc3n2CCCCC3)c1	-8%	3%	14%	-4%	-1%	9%
N#Cc1ncn(C2OC(CO)C(O)C2O)c1N (stereo not given)	5.8µM*	nt	nt	5.8µM*	-5%	nt
Cc1ccc(NC2=NCCC2)cc1Cl	18%	3%[56.1 µM]	-4%	-24%	0%	-1%
CC(C)c1ccc(C2(O)C(=O)Nc3cc(Br)ccc32)c(O)c1 (stereo not given)	?	nt	?	?	27µM*	-14%
CC(=O)OCC1=C(C(=O)OC(C)(C)C)N2C(=O)[C@@H](NC(=O)Cc3ccccc3)[C@H]2SC1	?	nt	?	-20%	17µM*	nt
CCOc1ccc(Cc2c(Cl)nc(SC)nc2N(C)C)cc1	18µM*	-8%	13%	16µM*	-6%	-5%
COc1ncc2nc(C)c(=O)n(Cc3cccs3)c2n1	13%	nt	-15%	?	nt	-10%
Cc1ccc(NC(=O)CSc2nnc3c(n2)[nH]c2ccccc23)cc1	3%	2%[0.0935 µM]	4%	8%	-1%	-3%
O=C(CCC(=O)N/N=C/c1c[nH]c2ccccc12)NCc1ccccc1	-8%	3%	-15%	-20%	-22%	1%
CCCSCCCNC(=O)CN1C(=O)CCn2nc(-c3cn(C)c4ccccc34)cc21	?	7%	23%	?	nt	-3%
CCOC(=O)CNc1nc(C#N)nc(N2CCOCC2)n1	13µM*!	0%	6%	?	-6%	-3%
